Rows were chosen to be rich in hits. Some 1.1% of all compounds tested hit in one or more screens of this group.
CCHF vOTU inh = CCHFV vOTU protease inhibitors, primary screen, biochemical, Pep-AMC substrate, fluorescence; inhibition, % at 11.5 µM; Crimean-Congo hemorrhagic fever virus L polyprotein viral ovarian tumor (vOTU) protease …; AID 651958, 2012; 370,000 compounds, 0.55% hits; in the data active = inhibition above about 30%
RecA splice inh = Mtb RecA intein splicing inhibitors, primary screen, biochemical, fluorescence, HTS. inhibition, % (test concentration not listed). 290,000 compounds, 0.75% hits. AID 2221, 2009. Protein RecA (Mycobacterium tuberculosis (strain ATCC 25618 / H37Rv)), P9WHJ3. cell-free RecA intein splicing; in the data active = inhibition above about 30%
Mtb betalactam = beta-lactam sensitization of Mtb H37Rv, H37Rv. M. tuberculosis H37Rv growth with meropenem, percent inhibition. inhibition, % at 25 µM. 330,000 compounds, 0.27% hits. AID 434955, 2010;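 note: growth measured after seven days incubation then overnight dye step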
Mtb BioA inh = M. tuberculosis BioA enzyme inhibitors, primary screen, biochemical, plate reader, single point, HTS; AID 602481, 2012; purified M. tuberculosis BioA enzyme; 360,000 compounds, 0.096% hits; inhibition, % at 9.99 µM; in the data active = inhibition above about 40%
Yp Topo-I inh = Yersinia pestis topoisomerase I inhibitors, primary screen, biochemical, cleavage product accumulation, plate reader, single point; activity, % at 10 µM; DNA topoisomerase I (Yersinia pestis CO92); Y. pestis Topo-I cleavage product accumulation; 360,000 compounds, 0.064% hits; in the data active = activity above about 50%, passing the limit was not always enough
BJeLR lethal = MLPCN primary cell-based screen for lethality selective to Ras in HRASV12 cells; BJeLR (HRASV12) viability, CellTiter-Glo ATP luminescence, 48 h; 300,000 compounds, 0.17% hits; inhibition, % (concentration not given with the values); in the data active = inhibition above about 50%
GFP chromo cs = counter-screen: blocks GFP chromophore formation, dose response, counter-screen, biochemical, fluorescence, homogeneous. shares compounds with RecA splice inh. cell-free GFP chromophore formation. EC50, µM. 2,100 compounds, 83% hits
Large screens that a line does not name were inactive (follow-up assays come after a bar, where shown). Unless noted, the rule behind the calls is not given here.

CCOC(=O)Cc1[nH]nc2c1C(c1cccc(OC)c1OC)C(C#N)=C(N)O2 (stereo unspecified)	RecA splice inh 45 | GFP chromo cs inactive
COc1cc(NCCCCCCCN)c2ncccc2c1	RecA splice inh 72 (no result: CCHF vOTU inh) | GFP chromo cs 5.2
CN1c2ccc(C#Cc3cccnc3)cc2[C@@H]2[C@@H](CCN2C(=O)CN2CCOCC2)[C@H]1CO	none (no result: CCHF vOTU inh, RecA splice inh, Mtb betalactam, Yp Topo-I inh, BJeLR lethal)
O=c1ccc(Br)c[nH]1	none
CCCCN(C(=O)c1cccc2c(=O)c(C)c(-c3ccccc3)oc12)c1ccccc1	RecA splice inh 33 (no result: Mtb betalactam, Mtb BioA inh) | GFP chromo cs inactive
CC(=O)N(C)C[C@@H]1Oc2ncc(-c3cccnc3)cc2C(=O)N([C@H](C)CO)C[C@@H]1C	none (no result: CCHF vOTU inh, RecA splice inh, Mtb betalactam, Yp Topo-I inh, BJeLR lethal)
C#CCOCCOCCOCCNc1nc(N2CCN(C(=O)CCCCCCCCCCNC(=O)[C@H](CCCCN)n3cc(CCO)nn3)CC2)nc(N2CCN(C(=O)CCCCCCCCCCNC(=O)[C@H](CCCN=C(N)N)n3cc(C[C@@H](C)CC)nn3)CC2)n1	none (no result: CCHF vOTU inh, RecA splice inh, BJeLR lethal)
Cc1cc(Nc2ccccc2)c2c([N+](=O)[O-])ccc(C)c2n1	RecA splice inh 71 | GFP chromo cs 12
O=C(CSc1nc2ccccc2nc1SCC(=O)N1CCOCC1)N1CCOCC1	RecA splice inh 32.4 | GFP chromo cs inactive
CCOC(=O)c1nc(C)n(-c2ccc(Cl)cc2)n1	RecA splice inh 49 (no result: Mtb BioA inh) | GFP chromo cs inactive
O=C1NN=C(c2ccccc2)C1Cc1ccccc1 (stereo unspecified)	none (no result: RecA splice inh, Mtb betalactam, Mtb BioA inh, BJeLR lethal)
O=S(=O)(N[C@H]1CC[C@@H](CCn2cc(C3(O)CCCC3)nn2)O[C@@H]1CO)c1ccc(F)cc1	none (no result: CCHF vOTU inh, RecA splice inh, Mtb betalactam, Yp Topo-I inh, BJeLR lethal)
O=C(NC1Cc2ccccc2C1)[C@H]1[C@H](CO)[C@H]2Cn3c(cccc3=O)[C@@H]1N2Cc1ccccc1F	none (no result: CCHF vOTU inh, RecA splice inh, Mtb betalactam, Yp Topo-I inh, BJeLR lethal)
CCCC(=O)OCCNc1cc(SCc2ccco2)c2nonc2c1[N+](=O)[O-]	RecA splice inh 79 (no result: Mtb BioA inh) | GFP chromo cs 8.6
CCOc1cc(/C=C2/NC(=S)NC2=O)ccc1OCc1ccc([N+](=O)[O-])cc1	none
COC(=O)C1=NN(C(C)=O)C2(CC(=O)N(c3cc(C)cc(C)c3)C2=O)C1 (stereo unspecified)	RecA splice inh 30 | GFP chromo cs inactive
Cc1ccc(C(=O)Nc2ncc3c(n2)CC(c2ccco2)CC3=O)cc1 (stereo unspecified)	none (no result: Mtb BioA inh)
O=c1cc(-c2ccc(C3CCCCC3)cc2)[nH][nH]1	RecA splice inh 76.2 (no result: Mtb BioA inh) | GFP chromo cs 1.89
COc1ccc2nc3cc(Cl)ccc3c(Nc3cc(C(C)C)c(O)cc3C)c2c1	RecA splice inh 73 (no result: Mtb BioA inh) | GFP chromo cs 0.75
CCCCNC(=O)c1cccc2c(=O)c(C)c(-c3ccccc3)oc12	none (no result: Mtb BioA inh)
CCCCCCCCCC[N+](C)(C)CC/C=C1/c2ccccc2Sc2ccc(Cl)cc21	RecA splice inh 69 (no result: CCHF vOTU inh) | GFP chromo cs 12
O=C([C@@H]1N[C@@H]2c3ccc(C4=CCCC4)c(=O)n3C[C@@H]2[C@H]1CO)N1CCc2ccccc2C1	none (no result: CCHF vOTU inh, RecA splice inh, Mtb betalactam, Yp Topo-I inh, BJeLR lethal)
COc1ccc(-c2[nH]nc3c2C(c2ccoc2)C(C#N)=C(N)O3)cc1 (stereo unspecified)	RecA splice inh 87 | GFP chromo cs 4.7
CCOC(=O)c1c(C)oc2c1c1c(c3ccccc32)OCN(CCCC(=O)O)C1	RecA splice inh 89.7 | GFP chromo cs 19.9
CC(C)(C)c1ccc(-n2nc(C#N)c(Cl)cc2=O)cc1	RecA splice inh 93, BJeLR lethal 56 (no result: Mtb betalactam, Mtb BioA inh) | GFP chromo cs 2.6
CCOC(=O)C1=C(C)OC(N)=C(C#N)C1c1ccc(O)c(OC)c1 (stereo unspecified)	none

Bioassay records deposited in PubChem BioAssay by several laboratories.
